# According to article PMC7862700, “An all-to-all approach to the identification of sequence-specific readers for epigenetic DNA modifications on cytosine”:
# Experiments:
# Assay in all cases: DAPPL (digital affinity profiling via proximity ligation, sequencing); 10 mM Tris-HCl pH 7.5, 50 mM NaCl, 1 mM DTT, 4% glycerol, room temperature, 30 min; GST-TFs on glutathione beads, 16-mer random dsDNA library, 0.1% formaldehyde crosslink after washing; high values mean tight binding
# [1] = target: T1, FLI1 (Homo sapiens, UniProt Q01543 1-452); conditions: protein: recombinant; tags: N-terminal GST; dsDNA, one strand shown
# T1 sequence: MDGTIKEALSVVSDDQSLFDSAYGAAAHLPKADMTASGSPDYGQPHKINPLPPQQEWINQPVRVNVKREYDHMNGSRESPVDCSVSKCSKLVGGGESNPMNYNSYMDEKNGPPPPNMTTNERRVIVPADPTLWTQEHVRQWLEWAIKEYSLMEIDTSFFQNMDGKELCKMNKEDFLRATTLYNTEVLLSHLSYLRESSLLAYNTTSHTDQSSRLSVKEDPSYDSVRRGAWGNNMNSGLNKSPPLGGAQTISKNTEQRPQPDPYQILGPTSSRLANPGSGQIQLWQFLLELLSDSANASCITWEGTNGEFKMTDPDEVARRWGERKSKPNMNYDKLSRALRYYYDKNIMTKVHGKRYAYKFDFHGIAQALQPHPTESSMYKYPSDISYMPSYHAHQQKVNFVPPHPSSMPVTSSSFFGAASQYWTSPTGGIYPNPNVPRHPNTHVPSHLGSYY
# How it was run: (§1)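 The binding signal reported is, for every hexamer, its read frequency for a factor over its read frequency for the tag-only sample. Reads came from pools of yeast-expressed, GST-fused human transcription factors on glutathione beads, barcoded with DNA and mixed with that sample, which were incubated with 200 nmole of a random double-stranded 16-mer DNA library in Tris/NaCl/DTT/glycerol buffer at room temperature for 30 min. After washing, the pools were crosslinked with 0.1% formaldehyde, proximity-ligated with BsaI/T4 ligase for 1 h at 37 °C, PCR-amplified and sequenced on an Illumina NextSeq500.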
# [2] = target: T2, ELK1 (Homo sapiens, UniProt P19419 1-428); conditions: protein: recombinant; tags: N-terminal GST; dsDNA, one strand shown
# T2 sequence: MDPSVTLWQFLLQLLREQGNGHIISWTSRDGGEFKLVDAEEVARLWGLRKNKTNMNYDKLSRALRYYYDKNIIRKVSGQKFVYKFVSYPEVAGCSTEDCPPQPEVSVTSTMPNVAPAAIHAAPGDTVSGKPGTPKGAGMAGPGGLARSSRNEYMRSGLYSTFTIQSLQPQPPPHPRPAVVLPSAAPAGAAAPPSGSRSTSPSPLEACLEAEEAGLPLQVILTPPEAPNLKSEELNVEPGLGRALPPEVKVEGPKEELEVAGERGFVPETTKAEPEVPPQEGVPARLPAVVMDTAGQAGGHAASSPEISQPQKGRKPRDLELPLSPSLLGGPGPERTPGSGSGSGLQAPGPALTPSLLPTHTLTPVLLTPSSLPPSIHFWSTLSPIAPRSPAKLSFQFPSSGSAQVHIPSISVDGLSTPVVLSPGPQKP
# How it was run: as §1
# [3] = target: T3, GABPA (Homo sapiens, UniProt Q06546 1-454); conditions: protein: recombinant; tags: N-terminal GST; dsDNA, one strand shown
# T3 sequence: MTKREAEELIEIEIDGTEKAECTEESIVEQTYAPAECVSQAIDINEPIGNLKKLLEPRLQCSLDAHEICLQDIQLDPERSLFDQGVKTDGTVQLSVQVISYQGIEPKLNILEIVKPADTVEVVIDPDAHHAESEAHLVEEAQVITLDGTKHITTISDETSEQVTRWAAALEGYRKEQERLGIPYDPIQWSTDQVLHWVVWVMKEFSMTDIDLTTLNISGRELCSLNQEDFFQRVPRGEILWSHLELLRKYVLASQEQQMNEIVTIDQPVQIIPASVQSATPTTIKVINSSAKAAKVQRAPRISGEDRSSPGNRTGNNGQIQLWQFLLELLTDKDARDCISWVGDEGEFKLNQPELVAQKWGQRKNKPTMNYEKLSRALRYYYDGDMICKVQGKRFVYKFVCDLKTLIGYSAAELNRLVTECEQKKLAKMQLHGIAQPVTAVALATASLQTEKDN
# How it was run: as §1
# [4] = target: T4, ERG (Homo sapiens, UniProt P11308 1-479); conditions: protein: recombinant; tags: N-terminal GST; dsDNA, one strand shown
# T4 sequence: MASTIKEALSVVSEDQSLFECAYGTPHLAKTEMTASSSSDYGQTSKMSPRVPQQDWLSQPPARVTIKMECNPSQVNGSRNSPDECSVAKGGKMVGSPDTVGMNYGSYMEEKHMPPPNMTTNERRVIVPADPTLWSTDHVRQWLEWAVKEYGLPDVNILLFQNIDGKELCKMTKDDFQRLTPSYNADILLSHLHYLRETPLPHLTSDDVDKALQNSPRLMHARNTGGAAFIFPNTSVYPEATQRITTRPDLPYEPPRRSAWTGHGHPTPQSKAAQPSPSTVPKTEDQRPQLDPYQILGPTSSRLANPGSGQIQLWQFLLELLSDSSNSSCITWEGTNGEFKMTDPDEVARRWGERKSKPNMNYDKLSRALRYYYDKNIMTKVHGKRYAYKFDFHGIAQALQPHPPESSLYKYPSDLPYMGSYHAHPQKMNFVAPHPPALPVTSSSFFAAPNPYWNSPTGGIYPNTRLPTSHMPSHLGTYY
# How it was run: as §1
# [5] = target: ELF1 (Homo sapiens, UniProt P32519 1-619); conditions: protein: recombinant; tags: N-terminal GST; dsDNA, one strand shown
# How it was run: as §1
# [6] = target: T5, EHF (Homo sapiens, UniProt Q9NZC4 1-300); conditions: protein: recombinant; tags: N-terminal GST; dsDNA, one strand shown
# T5 sequence: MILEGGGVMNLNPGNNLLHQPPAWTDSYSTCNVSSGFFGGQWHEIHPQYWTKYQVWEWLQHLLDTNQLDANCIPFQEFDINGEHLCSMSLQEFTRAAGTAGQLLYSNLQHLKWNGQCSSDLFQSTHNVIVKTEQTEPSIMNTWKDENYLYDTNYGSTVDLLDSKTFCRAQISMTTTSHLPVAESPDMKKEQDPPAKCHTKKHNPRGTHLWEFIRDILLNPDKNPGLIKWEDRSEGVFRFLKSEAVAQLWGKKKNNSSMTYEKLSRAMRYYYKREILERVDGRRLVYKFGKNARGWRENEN
# How it was run: as §1
# [7] = target: SPI1 (Homo sapiens, UniProt P17947 1-270); conditions: protein: recombinant; tags: N-terminal GST; dsDNA, one strand shown
# How it was run: as §1
# [8] = target: SPIB (Homo sapiens, UniProt Q01892 1-262); conditions: protein: recombinant; tags: N-terminal GST; dsDNA, one strand shown
# How it was run: as §1
# [9] = target: T6, ELK3 (Homo sapiens, UniProt P41970 1-407); conditions: protein: recombinant; tags: N-terminal GST; dsDNA, one strand shown
# T6 sequence: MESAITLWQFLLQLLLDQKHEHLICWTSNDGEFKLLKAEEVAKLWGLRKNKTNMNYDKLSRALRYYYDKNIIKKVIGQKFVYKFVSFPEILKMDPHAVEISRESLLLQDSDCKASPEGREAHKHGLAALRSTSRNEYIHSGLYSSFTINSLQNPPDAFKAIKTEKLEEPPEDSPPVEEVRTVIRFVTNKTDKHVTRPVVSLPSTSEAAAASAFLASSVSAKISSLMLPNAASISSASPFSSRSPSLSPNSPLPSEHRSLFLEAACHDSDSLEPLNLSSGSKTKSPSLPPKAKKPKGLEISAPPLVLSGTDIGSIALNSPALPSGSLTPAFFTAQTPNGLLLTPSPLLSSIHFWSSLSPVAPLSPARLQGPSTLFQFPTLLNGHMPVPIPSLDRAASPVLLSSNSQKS
# How it was run: as §1
# [10] = target: T7, FEV (Homo sapiens, UniProt Q99581 1-238); conditions: protein: recombinant; tags: N-terminal GST; dsDNA, one strand shown
# T7 sequence: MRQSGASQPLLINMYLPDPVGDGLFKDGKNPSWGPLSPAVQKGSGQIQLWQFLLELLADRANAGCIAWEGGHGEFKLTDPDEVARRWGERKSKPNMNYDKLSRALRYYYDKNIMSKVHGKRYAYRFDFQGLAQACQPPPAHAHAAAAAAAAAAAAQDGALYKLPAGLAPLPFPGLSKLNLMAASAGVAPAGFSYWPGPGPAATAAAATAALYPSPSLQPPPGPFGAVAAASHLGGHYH
# How it was run: as §1
# [11] = target: ETV5 (Homo sapiens, UniProt P41161 1-510); conditions: protein: recombinant; tags: N-terminal GST; dsDNA, one strand shown
# How it was run: as §1
# [12] = target: HSF1 (Homo sapiens, UniProt Q00613 1-529); conditions: protein: recombinant; tags: N-terminal GST; chain copies: 3; dsDNA, one strand shown
# How it was run: as §1
# [13] = target: T8, SPIC (Homo sapiens, UniProt Q8N5J4 1-248); conditions: protein: recombinant; tags: N-terminal GST; dsDNA, one strand shown
# T8 sequence: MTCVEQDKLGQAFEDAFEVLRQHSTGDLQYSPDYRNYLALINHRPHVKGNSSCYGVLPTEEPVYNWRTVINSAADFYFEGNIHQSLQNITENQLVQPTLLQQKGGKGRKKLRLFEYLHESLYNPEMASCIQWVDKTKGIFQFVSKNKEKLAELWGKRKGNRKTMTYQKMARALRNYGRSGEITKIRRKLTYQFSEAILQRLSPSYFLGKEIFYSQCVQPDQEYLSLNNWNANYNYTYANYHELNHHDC
# How it was run: as §1
# [14] = target: ELF4 (Homo sapiens, UniProt Q99607 1-663); conditions: protein: recombinant; tags: N-terminal GST; dsDNA, one strand shown
# How it was run: as §1
# [15] = target: T9, ELK4 (Homo sapiens, UniProt P28324-2 1-405); conditions: protein: recombinant; tags: N-terminal GST; dsDNA, one strand shown
# T9 sequence: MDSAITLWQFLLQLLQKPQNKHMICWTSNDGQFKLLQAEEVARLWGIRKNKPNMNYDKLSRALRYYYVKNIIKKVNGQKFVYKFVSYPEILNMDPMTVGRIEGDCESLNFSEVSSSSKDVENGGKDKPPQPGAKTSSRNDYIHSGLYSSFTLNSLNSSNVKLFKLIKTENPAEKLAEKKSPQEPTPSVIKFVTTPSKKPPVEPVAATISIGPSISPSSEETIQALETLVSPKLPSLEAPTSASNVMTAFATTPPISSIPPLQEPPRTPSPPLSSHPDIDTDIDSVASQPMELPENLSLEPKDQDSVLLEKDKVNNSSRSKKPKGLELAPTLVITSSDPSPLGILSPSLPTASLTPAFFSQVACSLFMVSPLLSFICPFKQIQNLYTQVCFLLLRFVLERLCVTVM
# How it was run: as §1
# [16] = target: T10, ELF3 (Homo sapiens, UniProt P78545 1-371); conditions: protein: recombinant; tags: N-terminal GST; dsDNA, one strand shown
# T10 sequence: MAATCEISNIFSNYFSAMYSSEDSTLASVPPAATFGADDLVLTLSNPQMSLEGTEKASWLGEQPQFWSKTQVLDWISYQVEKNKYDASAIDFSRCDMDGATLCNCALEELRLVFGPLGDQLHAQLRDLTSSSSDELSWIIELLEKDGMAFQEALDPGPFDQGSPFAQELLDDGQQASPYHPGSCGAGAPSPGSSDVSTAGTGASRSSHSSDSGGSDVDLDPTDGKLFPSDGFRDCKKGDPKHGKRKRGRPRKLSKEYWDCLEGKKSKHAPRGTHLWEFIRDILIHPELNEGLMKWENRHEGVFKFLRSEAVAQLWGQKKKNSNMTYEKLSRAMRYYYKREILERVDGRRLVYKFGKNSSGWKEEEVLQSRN
# How it was run: as §1
# [17] = target: CRX (Homo sapiens, UniProt O43186 1-299); conditions: protein: recombinant; tags: N-terminal GST; dsDNA, one strand shown
# How it was run: as §1
# [18] = target: ETV1 (Homo sapiens, UniProt P50549 1-477); conditions: protein: recombinant; tags: N-terminal GST; dsDNA, one strand shown
# How it was run: as §1
# Chain of ELF4 (Q99607 whole entry): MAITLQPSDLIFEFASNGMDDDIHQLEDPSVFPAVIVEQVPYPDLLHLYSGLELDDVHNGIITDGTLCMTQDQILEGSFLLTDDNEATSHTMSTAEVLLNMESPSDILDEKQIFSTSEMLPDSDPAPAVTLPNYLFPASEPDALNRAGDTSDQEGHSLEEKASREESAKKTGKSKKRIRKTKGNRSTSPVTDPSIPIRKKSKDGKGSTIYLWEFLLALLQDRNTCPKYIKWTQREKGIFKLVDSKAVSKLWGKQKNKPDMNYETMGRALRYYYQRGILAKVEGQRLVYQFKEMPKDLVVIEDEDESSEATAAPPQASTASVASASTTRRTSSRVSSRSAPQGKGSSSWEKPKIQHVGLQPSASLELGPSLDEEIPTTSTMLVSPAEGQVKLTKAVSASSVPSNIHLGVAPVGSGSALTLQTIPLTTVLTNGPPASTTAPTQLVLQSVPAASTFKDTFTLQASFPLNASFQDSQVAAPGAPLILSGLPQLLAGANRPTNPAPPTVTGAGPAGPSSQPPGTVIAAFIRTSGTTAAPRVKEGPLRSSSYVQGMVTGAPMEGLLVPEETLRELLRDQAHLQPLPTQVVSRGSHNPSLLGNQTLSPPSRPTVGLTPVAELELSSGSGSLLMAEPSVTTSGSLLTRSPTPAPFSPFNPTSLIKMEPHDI
# Chain of ETV1 (P50549 whole entry): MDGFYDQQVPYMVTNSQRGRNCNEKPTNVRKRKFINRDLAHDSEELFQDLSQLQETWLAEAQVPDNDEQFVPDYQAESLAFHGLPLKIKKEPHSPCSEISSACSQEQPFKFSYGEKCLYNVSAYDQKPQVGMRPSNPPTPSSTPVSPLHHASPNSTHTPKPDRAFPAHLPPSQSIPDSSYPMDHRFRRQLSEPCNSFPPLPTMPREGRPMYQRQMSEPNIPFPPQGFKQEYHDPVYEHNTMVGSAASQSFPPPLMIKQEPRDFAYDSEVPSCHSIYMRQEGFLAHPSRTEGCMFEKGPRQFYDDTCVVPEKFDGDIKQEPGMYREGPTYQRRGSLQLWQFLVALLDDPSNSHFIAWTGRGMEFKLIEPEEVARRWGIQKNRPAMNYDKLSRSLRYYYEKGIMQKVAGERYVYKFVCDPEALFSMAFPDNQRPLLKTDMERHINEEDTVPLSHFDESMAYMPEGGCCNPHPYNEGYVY
# Chain of CRX (O43186 whole entry): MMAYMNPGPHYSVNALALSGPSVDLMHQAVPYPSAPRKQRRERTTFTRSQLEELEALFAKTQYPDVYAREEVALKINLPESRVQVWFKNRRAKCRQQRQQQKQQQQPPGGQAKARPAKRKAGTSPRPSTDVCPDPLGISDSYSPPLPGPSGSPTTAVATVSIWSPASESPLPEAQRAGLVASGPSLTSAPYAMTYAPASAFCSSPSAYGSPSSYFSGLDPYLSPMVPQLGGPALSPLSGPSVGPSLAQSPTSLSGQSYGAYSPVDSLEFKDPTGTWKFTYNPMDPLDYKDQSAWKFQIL
# Chain of ETV5 (P41161 whole entry): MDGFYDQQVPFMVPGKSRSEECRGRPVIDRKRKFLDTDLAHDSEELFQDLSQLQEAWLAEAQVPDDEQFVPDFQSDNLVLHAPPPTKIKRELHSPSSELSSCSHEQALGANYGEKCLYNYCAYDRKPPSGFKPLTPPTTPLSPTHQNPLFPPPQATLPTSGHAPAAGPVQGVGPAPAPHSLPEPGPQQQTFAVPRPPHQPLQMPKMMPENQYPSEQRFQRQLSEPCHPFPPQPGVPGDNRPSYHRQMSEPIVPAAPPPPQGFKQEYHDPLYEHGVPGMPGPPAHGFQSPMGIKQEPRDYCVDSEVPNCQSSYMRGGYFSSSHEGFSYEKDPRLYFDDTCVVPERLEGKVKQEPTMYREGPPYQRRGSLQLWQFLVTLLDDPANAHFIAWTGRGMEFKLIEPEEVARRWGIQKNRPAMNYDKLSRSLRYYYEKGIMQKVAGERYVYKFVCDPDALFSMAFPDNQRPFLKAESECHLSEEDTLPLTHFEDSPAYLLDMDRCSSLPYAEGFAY
# Chain of SPIB (Q01892 whole entry): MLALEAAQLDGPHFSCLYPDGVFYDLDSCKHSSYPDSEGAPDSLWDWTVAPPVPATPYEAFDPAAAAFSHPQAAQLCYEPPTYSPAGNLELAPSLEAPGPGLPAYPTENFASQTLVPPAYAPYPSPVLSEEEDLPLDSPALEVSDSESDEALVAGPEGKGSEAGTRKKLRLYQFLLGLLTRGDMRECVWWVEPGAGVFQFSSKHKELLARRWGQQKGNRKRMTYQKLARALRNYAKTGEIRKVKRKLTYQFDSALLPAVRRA
# Chain of ELF1 (P32519 whole entry): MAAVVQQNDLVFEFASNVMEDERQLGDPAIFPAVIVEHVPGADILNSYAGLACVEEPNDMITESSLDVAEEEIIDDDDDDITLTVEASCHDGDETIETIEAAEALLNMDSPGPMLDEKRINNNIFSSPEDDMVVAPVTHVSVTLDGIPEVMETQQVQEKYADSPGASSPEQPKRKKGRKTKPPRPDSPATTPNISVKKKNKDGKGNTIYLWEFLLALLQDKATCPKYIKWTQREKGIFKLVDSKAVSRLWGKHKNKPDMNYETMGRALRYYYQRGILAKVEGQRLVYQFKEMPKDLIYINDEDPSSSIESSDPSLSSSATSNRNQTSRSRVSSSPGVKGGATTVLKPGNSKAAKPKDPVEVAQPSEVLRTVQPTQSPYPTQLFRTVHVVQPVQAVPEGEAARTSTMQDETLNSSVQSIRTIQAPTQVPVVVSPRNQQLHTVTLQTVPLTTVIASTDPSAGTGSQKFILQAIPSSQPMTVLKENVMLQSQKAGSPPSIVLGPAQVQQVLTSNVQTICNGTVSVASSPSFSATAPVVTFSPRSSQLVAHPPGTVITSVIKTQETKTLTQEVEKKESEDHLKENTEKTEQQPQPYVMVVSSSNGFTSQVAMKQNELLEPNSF
# Chain of HSF1 (Q00613 whole entry): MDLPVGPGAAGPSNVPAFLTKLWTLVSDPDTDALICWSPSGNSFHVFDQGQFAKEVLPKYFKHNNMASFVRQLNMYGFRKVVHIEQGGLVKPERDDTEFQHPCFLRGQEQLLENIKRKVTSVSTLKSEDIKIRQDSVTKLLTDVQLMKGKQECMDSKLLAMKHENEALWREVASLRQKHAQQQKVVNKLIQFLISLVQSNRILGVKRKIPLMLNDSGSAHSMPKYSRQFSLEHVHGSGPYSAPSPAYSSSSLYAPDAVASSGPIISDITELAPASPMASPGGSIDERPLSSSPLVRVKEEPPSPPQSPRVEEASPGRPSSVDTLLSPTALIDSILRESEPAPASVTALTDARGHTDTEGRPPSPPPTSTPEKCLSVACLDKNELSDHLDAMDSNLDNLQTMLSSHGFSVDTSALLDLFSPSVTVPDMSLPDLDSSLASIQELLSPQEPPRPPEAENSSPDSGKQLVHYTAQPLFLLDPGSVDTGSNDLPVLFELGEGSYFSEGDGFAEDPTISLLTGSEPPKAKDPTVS
Sequence,binding signal [1],binding signal [2],binding signal [3],binding signal [4],binding signal [5],binding signal [6],binding signal [7],binding signal [8],binding signal [9],binding signal [10],binding signal [11],binding signal [12],binding signal [13],binding signal [14],binding signal [15],binding signal [16],binding signal [17],binding signal [18]
AAAGTT,"1.07 fold enrichment (6-mer frequency, TF over GST control)","1.05 fold enrichment (6-mer frequency, TF over GST control)","1.13 fold enrichment (6-mer frequency, TF over GST control)","1.02 fold enrichment (6-mer frequency, TF over GST control)","1.08 fold enrichment (6-mer frequency, TF over GST control)","1.1 fold enrichment (6-mer frequency, TF over GST control)","1.07 fold enrichment (6-mer frequency, TF over GST control)","1.16 fold enrichment (6-mer frequency, TF over GST control)","1.17 fold enrichment (6-mer frequency, TF over GST control)","1.01 fold enrichment (6-mer frequency, TF over GST control)","1.16 fold enrichment (6-mer frequency, TF over GST control)","1.43 fold enrichment (6-mer frequency, TF over GST control)","1.03 fold enrichment (6-mer frequency, TF over GST control)","1.14 fold enrichment (6-mer frequency, TF over GST control)","1.19 fold enrichment (6-mer frequency, TF over GST control)","1.1 fold enrichment (6-mer frequency, TF over GST control)","1.22 fold enrichment (6-mer frequency, TF over GST control)","1.07 fold enrichment (6-mer frequency, TF over GST control)"
GTTTAT,"1.09 fold enrichment (6-mer frequency, TF over GST control)","1.02 fold enrichment (6-mer frequency, TF over GST control)","1.08 fold enrichment (6-mer frequency, TF over GST control)","1.05 fold enrichment (6-mer frequency, TF over GST control)","1.06 fold enrichment (6-mer frequency, TF over GST control)","1.06 fold enrichment (6-mer frequency, TF over GST control)","1.07 fold enrichment (6-mer frequency, TF over GST control)","1.1 fold enrichment (6-mer frequency, TF over GST control)","1.12 fold enrichment (6-mer frequency, TF over GST control)","1.02 fold enrichment (6-mer frequency, TF over GST control)","1.07 fold enrichment (6-mer frequency, TF over GST control)","1.14 fold enrichment (6-mer frequency, TF over GST control)","1.12 fold enrichment (6-mer frequency, TF over GST control)","1.07 fold enrichment (6-mer frequency, TF over GST control)","1.05 fold enrichment (6-mer frequency, TF over GST control)","1.27 fold enrichment (6-mer frequency, TF over GST control)","1.33 fold enrichment (6-mer frequency, TF over GST control)","1.03 fold enrichment (6-mer frequency, TF over GST control)"
